Sampled rows, rich in hits. Any-hit rate of the full collection: about 4%.
TWEAK Fn14 block – TWEAK-Fn14 signaling inhibition. TWEAK-stimulated Fn14 reporter cells, luciferase luminescence, 8 h. inhibition, % at 10 µM. 360,000 tested, 2% active; in the data active means inhibition above about 50%
HIF-2a block – HIF-2a inhibition; 786-0 RCC cells HIF-2a reporter, luciferase luminescence, overnight; inhibition, % at 18.8 µM; 360,000 tested, 0.72% active; AID 624352;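 active means inhibition of the luminescence signal of 40% or more relative to plate controls, in a single-dose primary screen at 18.75 µM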
TROY signal inh – TROY signaling inhibition; Q293 LMP1-TROYcd NF-kB luciferase reporter, 4 h; inhibition, % at 10 µM; 360,000 tested, 0.98% active;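 active means compounds whose plate-normalised and pattern-corrected inhibition of the luciferase reporter signal at the single screening dose is 50% or more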
Peg3 prom inh-1 – inhibitors of Peg3 promoter | HeLa PEG-Prom luciferase reporter, luminescence, overnight | inhibition, % at 20 µM | 360,000 tested, 1.7% active | AID 588405;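 active means inhibition of at least 50% at 20 µM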
KKLEB tox – reduces viability of KKLEB cystic fibrosis airway cells; KKLEB CF airway cells viability, ATPlite luminescence, overnight; active compounds read low; cells stimulated with P. aeruginosa culture filtrate; 360,000 tested, 0.36% active; activity change (cytotoxicity), % at 5 µM;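 active means corrected activity change at or below -50% at 5 µM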
CF NFkB inh – inhibitors of cystic fibrosis induced NF-kB. KKLEB NF-kB-GFP reporter, PAF-induced, GFP fluorescence overnight. inhibition, % at 5 µM. 360,000 tested, 0.86% active;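 active means at least 50% inhibition at 5 µM, scaled per plate between neutral and stimulator controls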;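 further: PAF is a Pseudomonas aeruginosa culture filtrate used as stimulus; plate controls were PAF-stimulated DMSO wells for no effect and unstimulated DMSO wells for full effect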
Peg3 prom inh-2 – Peg3 promoter inhibition confirmation; shares compounds with Peg3 prom inh-1; HeLa PEG-Prom luciferase reporter, luminescence, overnight; inhibition, % at 20 µM; 1,300 tested, 84% active;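 active means at 20 µM dose, 40% or more inhibition averaged across four replicates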
CF NFkB conf – CF NF-kB inhibition confirmation, single concentration. shares compounds with CF NFkB inh. KKLEB CF airway cells, PAF-induced NF-kB-GFP fluorescence, overnight. inhibition, % at 5 µM. 1,300 tested, 64% active; in the data active means inhibition above about 40%;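 further: stimulus PAF is a Pseudomonas aeruginosa filtrate and not platelet activating factor; plate controls were DMSO wells with stimulus for no effect and unstimulated DMSO wells for full effect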
* marks the source's active call; other numbers are inactive results; x = no result given.

SMILES	TWEAK Fn14 block	HIF-2a block	TROY signal inh	Peg3 prom inh-1	KKLEB tox	CF NFkB inh	Peg3 prom inh-2	others
Cc1ccc(OC(C)C(=O)Nc2ccc(S(=O)(=O)N3CCOCC3)cc2)cc1 (configuration not stated)	-5.8	14.1	12.6	10.3	-11.1	12.5	x
O=c1[nH]c(=O)n(C2OC(CO)C(O)C2O)cc1F (configuration not stated)	-48.6	5.5	-12.1	74.8*	-11.0	11.1	74.9*
Cc1ccc(C(=O)OCC(=O)NN2C(=O)NC3(CCC(C)CC3)C2=O)cc1 (configuration not stated)	19.4	5.7	9.7	-6.0	-6.1	5.3	x
O=C(C[C@H]1C[C@H](C(=O)N2CCOCC2)[C@@]2(CCC3CCCC3)c3[nH]c4ccc(Cl)cc4c3CCN2C1=O)NCCN1CCOCC1	1.3	-16.8	-10.5	50.1*	0.3	15.7	7.8
COc1ccc(-c2c(-c3cc(OC)cc(OC)c3)sc3ccc(OC)cc23)cc1	-31.9	11.3	-0.8	-4.7	5.5	-2.1	x
COc1cc(/C=C2\SC(=S)N(CCC(=O)N3CCCCC3)C2=O)cc(OC)c1OC	33.6	22.4	27.1	67.8*	0.9	26.5	47.1*
CCC(C)Oc1cc(-c2ccnc(Nc3cccc(Cl)c3)n2)ccn1 (configuration not stated)	91.3*	10.5	43.6	99.9*	-42.4	98.8*	92.2*	CF NFkB conf=104.6*
Cc1cccc(CNc2ncnc3ccc(-c4ccoc4)cc23)c1	94.3*	6.2	54.8*	50.1*	-3.2	70.3*	40.8*	CF NFkB conf=87.1*
C#CC[N+](C)(C)CCCCCCCC	-5.7	10.5	8.6	24.7	-16.4	36.8	x
COc1cc(N=Nc2c(O)c3ccccc3[nH]c2=O)c(OC)cc1N=Nc1ccccc1	1.1	6.7	36.1	59.0*	11.4	47.2	82.9*
C=C1CCC[C@]2(C)C[C@H]3OC(=O)C(CNC(C)CC)[C@H]3CC12 (some centres not stated)	3.7	13.4	-13.9	-17.6	-2.9	-2.3	x
CCCCC(=O)Nc1c2c(nn1-c1ccc(C)cc1)CS(=O)(=O)C2	13.2	17.6	8.6	32.7	5.5	-8.7	x
O=C1COc2ccc(C(=O)CSc3nc4ccccc4c(=O)n3-c3ccc(Cl)c(Cl)c3)cc2N1	-32.9	9.4	1.2	75.7*	-47.5	55.4*	33.4	CF NFkB conf=-2.4
CC1(Cc2ccc(Cl)c(Cl)c2)C(=O)Nc2ccc(S(=O)(=O)NC3CCCCC3)cc21 (configuration not stated)	47.3	0.2	30.6	69.4*	-7.6	30.1	68.2*
N/C(Cc1ccc(Cl)cc1)=N\OC(=O)c1ccccc1	-89.3	-16.4	-33.0	-1.0	-1.0	-12.0	x
CNC(=S)N/N=C/c1c2ccccc2c(Cl)c2ccccc12	-43.7	-45.5	-24.7	-39.0	-5.3	-71.0	x
Cc1cccc(C(C)C)c1NC(=O)C(C)OC(=O)Cn1cnc2c1c(=O)n(C)c(=O)n2C (configuration not stated)	-2.8	15.7	-17.6	8.7	16.2	-28.9	x
O=C(N/N=C/c1cc([N+](=O)[O-])ccc1O)c1ccc(COc2ccc3c(c2)CCC3)o1	-10.6	-23.8	-24.9	52.0*	-21.0	44.6	45.0*
Cc1ccc2[nH]c3c(c2c1)CCCC3NC(=O)CCl (configuration not stated)	71.0*	12.2	6.9	82.4*	-64.6*	62.2*	88.8*
CN(CC(=O)Nc1cccc(F)c1)C(=O)CNS(=O)(=O)c1ccc(N(C)C)c([N+](=O)[O-])c1	15.8	3.3	3.9	8.4	5.2	-4.6	x
CC(C)(C)OC(=O)CC(S(=O)(=O)c1ccccc1)S(=O)(=O)c1ccccc1	30.9	-80.0	1.8	81.5*	-16.4	85.5*	97.1*	CF NFkB conf=25.3
O=C(CCN1C(=O)/C(=C/c2cccs2)SC1=S)N1CCCCC1	39.2	-24.1	2.1	112.1*	16.4	46.6	91.6*
C[C@H](CO)N1C[C@H](C)[C@@H](CN(C)CC2CCCCC2)Oc2c(NC(=O)CCC(F)(F)F)cccc2C1=O	-18.0	14.9	-5.9	-7.9	-12.4	7.4	x
COc1ccc(C(C(=O)NCC2CCCO2)N(Cc2cccs2)C(=O)c2snc(C(N)=O)c2N)cc1 (configuration not stated)	28.2	2.5	9.8	51.2*	-27.9	54.4*	49.7*	CF NFkB conf=50.3*
CCc1cccc(CC)c1NC(=S)NCCc1c(C)[nH]c2ccc(C)cc12	-36.2	1.5	6.2	69.0*	5.4	12.8	85.4*
SMILES	TWEAK Fn14 block	HIF-2a block	TROY signal inh	Peg3 prom inh-1	KKLEB tox	CF NFkB inh	Peg3 prom inh-2	others
CCOc1ccccc1NC(=O)c1oc2ccccc2c1NC(=O)C1CCCO1 (configuration not stated)	2.2	6.4	17.6	73.7*	-3.4	-4.3	39.9
Cc1cccc(NC(=O)c2nc[nH]c2C(=O)NCCCCNC(=O)c2[nH]cnc2C(=O)Nc2cccc(C)c2)c1	34.2	7.0	5.4	77.7*	-39.3	56.1*	36.9	CF NFkB conf=33.2
CCOc1ccc2oc(C(=O)N(CC)CC(=O)Nc3c(F)cccc3F)c(C)c2c1	-2.3	-10.5	-18.8	-3.5	-2.4	12.2	x
CCOc1ccc(-n2cc(-c3ccccc3)c3c(N4CCOCC4)ncnc32)cc1	21.3	17.7	18.1	51.1*	-19.7	91.0*	60.2*	CF NFkB conf=95.4*
Cc1cc(C(=O)CSc2nnc3ccccn23)c(C)n1-c1ccccc1	101.0*	84.3*	79.2*	100.9*	3.2	-18.4	81.4*
CCCCNc1c(-c2ccc(-c3cccc(Cl)c3)cc2)nc2ccccn12	-15.2	-321.5	-45.2	-271.6	-3.4	-8.0	x
COc1ccc(/C=N/Nc2ccccn2)c(OC)c1OC	-41.8	-253.2	-14.1	-219.1	-0.6	-12.6	x
O=C(CN1CCN(Cc2ccccc2Cl)CC1)N=Nc1c(O)[nH]c2ccccc12	1.2	29.0	-1.0	54.3*	-16.9	25.3	48.0*
CN(C)CCNc1ccc(CO)c2oc3ccc(O)cc3c(=O)c12	-53.0	41.1*	-26.4	96.9*	4.0	-87.7	90.4*
COc1ccc(NC(=O)c2cc3c(CO)cnc(C)c3oc2=Nc2cccc(F)c2)c(OC)c1	-7.3	7.9	13.5	58.8*	-33.2	52.0*	16.9	CF NFkB conf=26.3
CC(C)(C)S(=O)N1Cc2ccc(CO)cc2[C@@H]1CCO (some centres not stated)	0.3	5.6	-2.3	3.6	1.1	-8.6	x
